From PubChem BioAssay (NCATS)
Results filed as inconclusive are left out. A structure can be active in one record and inactive in another. Activity calls are given as the source filed them. Unless noted, calls come from the whole dose curve; as a rule, active = well fitted curve in the direction sought with a large enough effect; inconclusive = small, poorly fitted or top-dose-only effect, or another doubt; inactive = no such curve, though single readings can be large; an effect the other way counts as inactive or inconclusive.

Experiments:
[1] = target: Protein phosphatase 1D (Homo sapiens) (UniProt O15297); assay: RapidFire Mass Spectrometry qHTS Assay for Modulators of WT P53-Induced Phosphatase 1 (WIP1) (AID 1347424);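 note: amount of dephosphorylated VEPPL-S-QETFS peptide product formed by WIP1; series mostly up to about 63 µM; plate controls were DMSO wells for no effect and GSK830371 inhibitor control at 10 µM for full effect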
Method in brief: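 10 nM WIP1 + cpd, 1 h RT; + 2 uM VEPPL-pS-QETFS, 5 min RT; stop 0.5% formic acid; labelled product standard 1 uM; RapidFire MS. Buffer 50 mM Tris pH 7.5, 30 mM MgCl2, 1 mM TCEP.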

[2] = target: Protein phosphatase 1D (Homo sapiens) (UniProt O15297); assay: Rhodamine-PBP qHTS Assay for Modulators of WT P53-Induced Phosphatase 1 (WIP1) (AID 1347425); note: % of control where 0% means no effect
Method in brief: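 WIP1 (5 nM final) was preincubated with compound for 1 hour at room temperature. It then dephosphorylated 10 uM VEPPL-pS-QETFS peptide in Tris-HCl pH 7.5 with 30 mM MgCl2. Released Pi was detected by 10 uM Rh-PBP fluorescence (ex 525/em 598 nm) read at 1-min intervals for 11 min, as delta f1 - f0.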

[3] = Primary qHTS for inhibitors of La Crosse Virus (LACV) - induced cell death in SH-SY5Y cells (AID 1508616);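 note: top concentration of the series differs between compounds; 0% = infected DMSO wells and 100% = uninfected DMSO wells; higher means more rescue of cells from virus-induced death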
Method in brief: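 SH-SY5Y cells (6000/well) plated 24 h, then given compounds by pin transfer and LACV at 0.01 MOI for 6 days at 37C. Viability measured by ATPLite luminescence, normalized to infected DMSO and uninfected DMSO.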

[4] = target: Calcium and integrin-binding protein 1 (Homo sapiens) (UniProt Q99828); assay: Primary qHTS for Identification of Calcium Integrin Binding Protein 1 (CIB1) Competitor (AID 1508620);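 note: GST tagged CIB1 binding a fluorescein labelled alphaIIb integrin peptide tracer; top concentration of the series differs between compounds; % is set by controls: 0 for no effect and ±100 for the full control effect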
Method in brief: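 CIB1-GST (1 uM final) and compound incubated 15 min at room temperature before adding FITC-alphaIIb peptide tracer (100 nM final). Competition for binding read by fluorescence polarization (ex 480, em 540) after another 15 min at room temperature.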

[5] = Primary qHTS for small molecule stabilizers of the endoplasmic reticulum resident proteome: Secreted ER Calcium Modulated Protein (SERCaMP) assay (AID 1508630); note: % is set by controls: 0 for no effect and ±100 for the full control effect
Method in brief: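 GLuc-SERCaMP-expressing SH-SY5Y cells, pretreated 16 h with compound, are challenged with thapsigargin to empty ER calcium stores; after 4 h, coelenterazine is added directly to the medium and luminescence is imaged.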

[6] = A High-Content qHTS Against Drug Library for the Identification of Small Molecules that Inhibit DYT1 Early Onset Primary Dystonia-Associated Cell Pathology (AID 1645839; calls by dose curve; note: series mostly up to about 46 µM)
Method in brief: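 In this high-content image screen, delE TorsinA mislocalization in inducible Flp-In 293 cells is scored as %pathology, with cell count serving as the counterscreen. Compound exposure lasts 48 h under tetracycline induction in reduced-serum medium.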

[7] = target: Cytochrome P450 2D6 (Homo sapiens) (UniProt P10635); assay: Cytochrome P450 family 2 subfamily D member 6 (CYP2D6) small molecule antagonists: luciferase biochemical (cell-free) qHTS assay (AID 1645840; active = well fitted curve in the direction sought with a large enough effect in the repeat runs; an effect the other way counts as inactive or inconclusive; note: nearly all actives have a fitted effect of over 55% in size; note: potency is the fitted concentration of half-maximal effect; for activity change, negative = inhibition: series mostly up to about 57 µM; % is set by controls: 0 for no effect and ±100 for the full control effect)
Method in brief: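 P450-Glo luminescent screen: recombinant CYP2D6 enzyme–proluciferin substrate mix preincubated with compound 10 min at room temperature, then NADPH regeneration added for 1 h at room temperature. Detection reagent added for 20 min; luciferin light read as relative luminescence units.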

[8] = target: Cytochrome P450 2C9 (Homo sapiens) (UniProt P11712); assay: Cytochrome P450 family 2 subfamily C member 9 (CYP2C9) small molecule antagonists: luciferase biochemical (cell-free) qHTS assay (AID 1645842; active = well fitted curve in the direction sought with a large enough effect in the repeat runs; an effect the other way counts as inactive or inconclusive; note: nearly all actives have a fitted effect of over 55% in size; note: potency is the fitted concentration of half-maximal effect; for activity change, negative = inhibition: series mostly up to about 57 µM; % is set by controls: 0 for no effect and ±100 for the full control effect)
Method in brief: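 Luminescence, after 20 min with luciferin detection reagent, reflected CYP2C9 turnover during a 1 h NADPH-driven reaction at 37C. Enzyme-substrate mix contained 0.4% bovine serum albumin and was preincubated with compound 10 min at room temperature.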

[9] = Primary qHTS for inhibitors of nuclear receptor binding SET domain protein 2 (NSD2) in an isogenic RCH-ACV NSD2 p.E1099K mutant (9B) (AID 1645876); note: nearly all actives have a fitted effect of over 70% in size; note: potency is the fitted concentration of half-maximal effect
[10] = Primary qHTS for inhibitors of nuclear receptor binding SET domain protein 2 (NSD2) in an RCH-ACV wild type WT cells (2C) (AID 1645877); note: nearly all actives have a fitted effect of over 70% in size; note: potency is the fitted concentration of half-maximal effect
[11] = target: Cytochrome P450 3A4 (Homo sapiens) (UniProt P08684); assay: Cytochrome P450 family 3 subfamily A member 4 (CYP3A4) small molecule antagonists: luciferase qHTS assay (AID 1645841; active = well fitted curve in the direction sought with a large enough effect in the repeat runs; an effect the other way counts as inactive or inconclusive; note: nearly all actives have a fitted effect of over 45% in size)
Method in brief: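 Luminescent CYP3A4 activity readout: compounds plus enzyme-substrate mix 10 min at room temperature, reaction started with NADPH regenerating system for 1 h, stopped with detection reagent, read after 20 min. Ketoconazole served as control.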

[12] = target: N-terminal Xaa-Pro-Lys N-methyltransferase 1 (Homo sapiens) (UniProt Q9BV86); assay: Confirmatory qHTS for Inhibitors of N-terminal methyltransferase 1 (NTMT1): MTaseGlo Assay (AID 1645874); note: potency is the fitted concentration of half-maximal effect; nearly all actives have a fitted effect of over 65% in size
Method in brief: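 NTMT1 (125 nM) preincubated 15 min with compound and 100 uM SAM, then 1 uM SPKRIA peptide added for 30 min at room temperature. SAH detected by MTase-Glo luminescence; normalized to no-enzyme and DMSO controls, fitted to 4-parameter Hill.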

Calcium and integrin-binding protein 1 (Homo sapiens), sequence (Q99828 whole entry, looked up): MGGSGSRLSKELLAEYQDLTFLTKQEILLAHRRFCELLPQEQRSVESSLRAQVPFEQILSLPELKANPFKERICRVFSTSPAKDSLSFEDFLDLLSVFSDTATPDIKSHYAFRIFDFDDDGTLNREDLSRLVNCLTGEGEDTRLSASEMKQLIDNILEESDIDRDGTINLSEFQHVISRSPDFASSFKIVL
Cytochrome P450 2D6 (Homo sapiens), sequence (P10635 whole entry, looked up): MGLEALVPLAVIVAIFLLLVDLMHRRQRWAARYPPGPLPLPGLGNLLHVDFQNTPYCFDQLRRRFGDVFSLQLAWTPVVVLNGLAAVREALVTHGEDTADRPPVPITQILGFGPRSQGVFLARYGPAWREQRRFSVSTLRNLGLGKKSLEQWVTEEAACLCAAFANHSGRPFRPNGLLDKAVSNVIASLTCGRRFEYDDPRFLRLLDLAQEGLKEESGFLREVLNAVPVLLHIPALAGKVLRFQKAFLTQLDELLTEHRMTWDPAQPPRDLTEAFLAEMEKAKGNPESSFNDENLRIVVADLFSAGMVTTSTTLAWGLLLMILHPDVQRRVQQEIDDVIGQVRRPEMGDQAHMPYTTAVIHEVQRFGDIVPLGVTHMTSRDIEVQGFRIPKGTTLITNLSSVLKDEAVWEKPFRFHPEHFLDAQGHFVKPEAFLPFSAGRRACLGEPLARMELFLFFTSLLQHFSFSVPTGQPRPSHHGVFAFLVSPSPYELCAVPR
Cytochrome P450 2C9 (Homo sapiens), sequence (P11712 whole entry, looked up): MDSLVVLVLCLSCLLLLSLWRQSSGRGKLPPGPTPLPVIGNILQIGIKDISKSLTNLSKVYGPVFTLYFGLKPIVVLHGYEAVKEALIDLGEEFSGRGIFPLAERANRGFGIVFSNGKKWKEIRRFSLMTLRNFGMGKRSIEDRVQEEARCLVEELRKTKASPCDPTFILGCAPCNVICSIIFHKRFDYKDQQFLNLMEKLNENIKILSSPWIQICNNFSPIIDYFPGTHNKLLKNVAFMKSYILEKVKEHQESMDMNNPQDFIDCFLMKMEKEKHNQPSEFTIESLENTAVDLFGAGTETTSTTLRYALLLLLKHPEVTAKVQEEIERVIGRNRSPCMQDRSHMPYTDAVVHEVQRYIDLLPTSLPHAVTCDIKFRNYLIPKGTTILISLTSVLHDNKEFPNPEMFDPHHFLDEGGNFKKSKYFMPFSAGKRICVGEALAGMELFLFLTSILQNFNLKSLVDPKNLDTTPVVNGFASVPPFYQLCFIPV
Protein phosphatase 1D (Homo sapiens), sequence (O15297 whole entry, looked up): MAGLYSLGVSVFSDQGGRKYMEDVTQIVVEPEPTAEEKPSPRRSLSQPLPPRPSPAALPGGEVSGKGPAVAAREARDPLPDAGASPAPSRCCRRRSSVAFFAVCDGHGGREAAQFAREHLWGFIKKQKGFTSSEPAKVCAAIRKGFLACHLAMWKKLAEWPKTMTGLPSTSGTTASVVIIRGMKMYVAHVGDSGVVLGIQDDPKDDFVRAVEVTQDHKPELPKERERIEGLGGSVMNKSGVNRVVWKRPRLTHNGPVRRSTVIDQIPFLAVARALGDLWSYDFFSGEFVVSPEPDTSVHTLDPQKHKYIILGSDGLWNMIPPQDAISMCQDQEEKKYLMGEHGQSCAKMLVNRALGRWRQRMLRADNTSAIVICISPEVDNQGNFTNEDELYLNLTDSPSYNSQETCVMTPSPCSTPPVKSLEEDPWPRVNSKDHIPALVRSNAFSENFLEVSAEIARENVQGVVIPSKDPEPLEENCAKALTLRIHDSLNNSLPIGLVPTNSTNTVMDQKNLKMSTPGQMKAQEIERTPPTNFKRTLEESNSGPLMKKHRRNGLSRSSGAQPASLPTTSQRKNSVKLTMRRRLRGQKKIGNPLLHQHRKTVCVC
Cytochrome P450 3A4 (Homo sapiens), sequence (P08684 whole entry, looked up): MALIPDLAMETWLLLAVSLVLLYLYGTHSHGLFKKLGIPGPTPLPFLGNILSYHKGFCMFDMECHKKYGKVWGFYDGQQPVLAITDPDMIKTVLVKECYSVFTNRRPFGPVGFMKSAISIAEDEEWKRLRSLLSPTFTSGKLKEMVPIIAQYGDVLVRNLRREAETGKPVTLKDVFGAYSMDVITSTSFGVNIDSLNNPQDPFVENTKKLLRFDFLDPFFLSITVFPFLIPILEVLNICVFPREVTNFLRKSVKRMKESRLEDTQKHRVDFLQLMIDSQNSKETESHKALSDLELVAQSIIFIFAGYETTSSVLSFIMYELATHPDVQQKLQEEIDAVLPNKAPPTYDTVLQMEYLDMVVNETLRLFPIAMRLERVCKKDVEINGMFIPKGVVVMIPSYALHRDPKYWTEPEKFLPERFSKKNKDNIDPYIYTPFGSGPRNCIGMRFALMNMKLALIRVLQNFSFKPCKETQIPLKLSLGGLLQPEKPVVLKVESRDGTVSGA
N-terminal Xaa-Pro-Lys N-methyltransferase 1 (Homo sapiens), sequence (Q9BV86 whole entry, looked up): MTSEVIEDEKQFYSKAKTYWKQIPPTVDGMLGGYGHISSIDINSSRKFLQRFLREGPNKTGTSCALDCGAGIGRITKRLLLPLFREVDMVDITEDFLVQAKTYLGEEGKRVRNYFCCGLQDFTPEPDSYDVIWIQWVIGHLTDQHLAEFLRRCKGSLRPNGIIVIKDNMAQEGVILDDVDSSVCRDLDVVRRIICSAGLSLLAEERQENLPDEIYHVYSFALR

CCn1cc(C(=O)O)c(=O)c2cnc(N3CCCC3)nc21
inactive: activity change, negative = inhibition [1] -0.783% [at 12.6 µM] | activity change, negative = inhibition [2] -2.4% [at 11.5 µM] | activity change [3] -0.143% [at 0.858 µM] | Potency [4] | activity change, negative = inhibition [5] -14.1% [at 7.35 µM] | % pathology change, negative = correction [6] 0.401% [at 9.22 µM] | activity change, negative = inhibition [7] -1.21% [at 11.5 µM] | activity change, negative = inhibition [8] -2.8% [at 11.5 µM] | activity change, negative = viability loss [9] 4% [at 9.23 µM] | activity change, negative = cell killing [10] -0.361% [at 9.23 µM]

CCOc1ccc(NC(=O)CC(C)O)cc1 (stereo not drawn)
inactive: Potency [1] | outcome [2] | Potency [3] | Potency [4] | Potency [5] | Potency [6] | Potency [7] | Potency [8] | Potency [9] | Potency [10]

CC(=O)OCC(=O)[C@@]12OC(C)(C)O[C@@H]1C[C@H]1[C@@H]3C[C@H](F)C4=CC(=O)C=C[C@]4(C)[C@@]3(F)[C@@H](O)C[C@@]12C
0.9 nM (active) and inactive: Potency [10]
inactive: Potency [1] | outcome [2] | Potency [3] | Potency [4] | Potency [5] | Potency [6] | Potency [9]

C[C@]12C=CC(=O)C=C1[C@@H](F)C[C@@H]1[C@@H]2[C@@H](O)C[C@@]2(C)[C@H]1CC[C@]2(O)C(=O)CO
inactive: Potency [1] | outcome [2] | Potency [3] | Potency [4] | Potency [5] | Potency [6] | Potency [7] | Potency [8]
active: Potency [10] 0.0422 µM

O=C(CCN1CCC(c2ccccc2)C1)c1ccc2c(c1)OCCO2 (stereo not drawn)
inactive: Potency [1] | outcome [2] | Potency [3] | Potency [4] | Potency [5] | outcome [11] | Potency [8]
active: Potency [7] 0.977 µM | Potency [9] 2.37 µM | Potency [10] 2.99 µM

Cc1c(C)n(Cc2ccccc2)c2ccc(C(=O)OCCN(C)C)cc12
active: Potency [7] 13.8 µM | Potency [8] 12.3 µM | Potency [12] 5.78 µM | Potency [9] 10.6 µM | Potency [10] 9.44 µM
inactive: Potency [1] | outcome [2] | Potency [3] | Potency [4] | Potency [5]

CC(=O)OCC(=O)NCCCOc1cccc(CN2CCCCC2)c1
inactive: Potency [1] | outcome [2] | Potency [3] | Potency [4] | Potency [5] | Potency [6] | Potency [8] | Potency [9] | Potency [10]

NCCc1ccn[nH]1
inactive: Potency [1] | outcome [2] | Potency [3] | Potency [4] | Potency [5] | Potency [6] | Potency [7] | Potency [8] | Potency [9] | Potency [10]

C[C@@H]1C[C@H]2[C@@H]3C[C@H](F)C4=CC(=O)C(Cl)=C[C@]4(C)[C@@]3(F)[C@@H](O)C[C@]2(C)[C@@]1(O)C(=O)CO
inactive: Potency [1] | outcome [2] | Potency [3] | Potency [4] | Potency [5] | Potency [6] | Potency [8]

O=C(O)CNC(=O)c1ccccc1
inactive: Potency [1] | outcome [2] | Potency [3] | Potency [4] | Potency [5] | Potency [6] | Potency [7] | Potency [8] | Potency [9] | Potency [10]
